Several values for one entry are separate records, joined by “and”; a condition that tells them apart may be missing. Equal entries are not always repeated. The whole screen tested about 1,300 compounds, of which about 150 (12%) were called active. Roughly 30% stayed inconclusive and do not appear here. Calls come from the whole dose curve; as a rule, active = well fitted cell-killing curve with a large enough effect; inconclusive = small, poorly fitted or top-dose-only effect, or effect the other way; inactive = flat fitted curve, though single readings scatter. Shown is part of a subset that was picked to be rich in actives. Entries that show only a call come without a potency.
Potency is the fitted concentration of half-maximal effect.

The experiment is described as follows: qHTS of small molecules that selectively kill Giardia lamblia: Hit Validation in HepG2 cytotox.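 Note: compound exposure lasted overnight at 37 deg C; nearly all actives have a fitted effect of over 55% in size.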 As to conditions: cell viability; Potency: HepG2 cytotoxicity; series mostly up to 38.3 µM. The source says: Giardia lamblia is a human pathogen afflicting impoverished nations, and the most common cause of outbreaks of diarrhea in the United States. Giardia has been classified by the CDC as a category B bioterrorism organism. The favored anti giardiasis drugs in the US are metronidazole or tinidazole, compounds that have undesirable side effects. Moreover, increasing resistance to drug regimes and recurrence are a concern. It is thus clear that alternative drug treatments are needed.
In a collaboration between the University of Maryland, College Park and the NIH Chemical Genomics Center, a bioluminescence Giardia viability assay based on the trophozoites' ATP content was developed. This assay is suitable for high throughput screening, and miniaturized the assay for compound screening in 1536-well plates. The goal of the project is to screen the Molecular Libraries Small Molecule Repository (MLSMR) for compounds that selectively kill Giardia trophozoites. This counterscreen looks at the toxicity of the compounds against the human HepG2 cell line.
NIH Chemical Genomics Center [NCGC]
NIH Molecular Libraries Probe Centers Network [MLPCN]
Assay Submitter (PI): Osnat Herzberg, University of Maryland, College Park, MD.
4 uL of HepG2 cells ae dispensed into white 1536-well plates. They are incubated overnight at 37 deg C and then 23 nL of compounds are transferred to the wells with a pintool. Plates are incubated overnight at 37 deg C. 2 uL of ATPLite is added and the plates are incubated for 15 min at room temperature before they are read on the ViewLux for luminiescence.
On the technique in general: Quantitative high-throughput screening tests each substance at several concentrations.
On to `O=C(Nc1ccc(N2CCCC2)c(Cl)c1)c1ccc([N+](=O)[O-])o1`, for which the Potency was 7.36 µM (active).

As for `Cn1c([N+](=O)[O-])cnc1N1CCN(c2nncs2)C1=O`, the Potency entry is “inactive”.

For the compound `COc1cc(NC(=O)c2ccc([N+](=O)[O-])o2)ccc1NC(=O)c1cccs1`, the Potency is 14.7 µM (active).

Regarding `CCCC(=O)N1CCN(c2ccc(NC(=O)c3ccc([N+](=O)[O-])o3)cc2)CC1`, the Potency was 3.29 µM (active).

As to `C=CCn1c(C)cc(C(=O)COc2ccc(C)nc2[N+](=O)[O-])c1C`, the Potency entry was “inactive”.

In the case of `CC1CC(C)C(=NNC(N)=O)C(C(O)CC2CCC(=O)NC2=O)C1` (stereo not drawn), the Potency entry was “inactive”.

Regarding `O=C(NC(=S)Nc1ccc(CN2CCOCC2)cc1)c1ccc([N+](=O)[O-])cc1Cl`, the Potency result was “inactive”.

For `O=[n+]1c2c(n([O-])c3cc(Br)ccc31)CCCC2`, the Potency result is “inactive”.

Regarding `CCOC(=O)c1cc([N+](=O)[O-])sc1NC(=O)CC`, the Potency entry is “inactive”.

As for `CN(C(=O)CN1CCN(c2ccc([N+](=O)[O-])cn2)CC1)c1ccccc1`, the Potency result is “inactive”.

Take `CCOc1ccc(-c2cc(C(=O)N3CCN(c4ccccn4)CC3)c3ccccc3n2)cc1`: the Potency is 1.65 µM (active) and 414 nM (active).

In the case of `O=[N+]([O-])c1cccc2nc3ccccc3c(NCCCn3ccnc3[N+](=O)[O-])c12`, the Potency was 0.0736 µM (active).

`O=C(N/N=C/c1ccc([N+](=O)[O-])o1)c1cc(-c2ccc(-c3ccccc3)cc2)nc2ccccc12`: the Potency was 2.61 µM (active).

On to `O=[N+]([O-])c1cc(S(=O)(=O)N2CCCC2)ccc1N/N=C/c1ccncc1`, for which the Potency entry was “inactive”.

As to `COc1ccc2nc(C)cc(N/N=C/c3ccc(F)cc3)c2c1`, the Potency was 2.33 µM (active).

Take `O=[N+]([O-])/C(Cl)=C(/NCCO)C(Cl)=C(Cl)Cl`: the Potency result was “inactive”.

Take `O=C(Nc1ccc(N2CCN(Cc3ccccc3F)CC2)cc1)c1ccc([N+](=O)[O-])o1`: the Potency was 2.93 µM (active).

Consider `FC(F)(F)c1ccc2c(c1)N1CCCC1CN2` (stereo not drawn), for which the Potency result was “inactive”.

With `CC(C)CC(=O)Nc1ncc([N+](=O)[O-])s1`, the Potency entry was “inactive”.

For the compound `NNC(=O)c1cccc(Cn2cc(Br)c([N+](=O)[O-])n2)c1`, the Potency entry is “inactive”.

On to `COc1ccc(N2CCCC2)c(NC(=O)c2ccc([N+](=O)[O-])o2)c1`, for which the Potency entry is “inactive”.

Take `Cn1c(=O)c(=O)n(C)c2cc([N+](=O)[O-])c(N3CCOCC3)cc21`: the Potency entry is “inactive”.

For `CC(=O)N1CCN(c2ccc(NC(=O)c3ccc([N+](=O)[O-])o3)cc2Cl)CC1`, the Potency is 9.27 µM (active).

`Cc1nonc1OCCn1c([N+](=O)[O-])cnc1C`: the Potency entry was “inactive”.

`Cc1ccn(-c2ccc(NC(=O)c3cccs3)cc2)n1`: the Potency is 9.27 µM (active).

Regarding `N/C(=N\O)c1ccc([N+](=O)[O-])s1`, the Potency entry was “inactive”.

As for `Cc1ncc([N+](=O)[O-])n1CCOC(=O)Nc1ccc([N+](=O)[O-])cc1`, the Potency result is “inactive”.

With `CCCOC(=O)/C(=C\c1ccc([N+](=O)[O-])o1)NC(=O)c1ccccc1`, the Potency entry is “inactive”.

As to `Cc1ccc(C(=O)Nc2ccc3c(c2)OCCO3)o1`, the Potency entry was “inactive”.

In the case of `CCOn1c(=O)c(-c2cccc([N+](=O)[O-])c2)[n+]([O-])c2ccccc21`, the Potency entry is “inactive”.

As to `COc1ccc(Cn2cnc([N+](=O)[O-])c2)cc1[N+](=O)[O-]`, the Potency entry was “inactive”.

In the case of `CCOC(=O)CSc1ccc(C(=O)NCCCN2CCOCC2)cc1[N+](=O)[O-]`, the Potency entry is “inactive”.

On to `Cc1ccc(CCN=c2c([N+](=O)[O-])nn(-c3ccccc3)n2O)cc1`, for which the Potency entry is “inactive”.

`Cc1ncc([N+](=O)[O-])n1CCOC(=O)c1cc(Cl)cc(Cl)c1N`: the Potency entry is “inactive”.

For the compound `O=[N+]([O-])c1nn(-c2ccccc2)n(O)c1=NCCc1ccccc1`, the Potency result was “inactive”.

As to `O=C(CCN1C(=O)c2ccccc2C1=O)NCc1ccc(F)cc1`, the Potency entry was “inactive”.

Turning to `O=[N+]([O-])c1ccc(N=NN(CCO)CCO)cc1`, the Potency result is “inactive”.

As to `C/C(=N/NC(=O)C(O)(c1ccccc1)c1ccccc1)c1ccc([N+](=O)[O-])o1`, the Potency result is “inactive”.

As for `COc1ccc(-n2nc([N+](=O)[O-])c(=NC3CCN(Cc4ccccc4)CC3)n2O)cc1`, the Potency result was “inactive”.

For `CCCn1c(C)cc(C(=O)COc2ccc(C)nc2[N+](=O)[O-])c1C`, the Potency result was “inactive”.

`CCn1cnc2c([N+](=O)[O-])c(NS(=O)(=O)c3ccc(C)cc3)ccc21`: the Potency entry was “inactive”.

On to `O=C(Nc1nnc(C23CC4CC(CC(C4)C2)C3)s1)c1ccco1`, for which the Potency result was “inactive”.

On to `Cc1ccc(N=c2c([N+](=O)[O-])nn(-c3ccc4c(c3)OCCO4)n2O)cc1F`, for which the Potency result is “inactive”.

With `Cc1nnc(N/N=C/c2cccs2)[nH]c1=O`, the Potency is 2.07 µM (active).

With `Cc1cc(C)c2sc(NC(=O)c3ccc([N+](=O)[O-])o3)nc2c1`, the Potency entry is “inactive”.

With `CC(=O)c1c(C)n([O-])c2cc(C)ccc2[n+]1=O`, the Potency result is “inactive”.

With `O=C(COc1cccnc1[N+](=O)[O-])NCc1ccco1`, the Potency result was “inactive”.

`Cc1cc(N/N=C/c2ccc([N+](=O)[O-])o2)nc2ccccc12`: the Potency result is “inactive”.

`CCN1/C(=C\c2ccc3ccccc3[n+]2CC)Sc2cc(C)ccc21`: the Potency was 4.65 µM (active).

For `CCCC(=O)NC(=S)NNC(=O)c1ccc([N+](=O)[O-])cc1`, the Potency result is “inactive”.

Regarding `C[C@@H]1CN([C@@H](C)CO)C(=O)c2cccc(NS(=O)(=O)c3cccs3)c2O[C@H]1CN(C)Cc1ccc(C(F)(F)F)cc1`, the Potency entry was “inactive”.

Regarding `O=C1c2cc(F)ccc2-n2c1nc1ccccc1c2=O`, the Potency was 5.21 µM (active).

Take `NC(=O)C1CCN(c2ncccc2[N+](=O)[O-])CC1`: the Potency entry was “inactive”.

On to `Cc1cccc(N=Nc2c(C)c(C#N)c(O)[nH]c2=O)c1`, for which the Potency entry is “inactive”.

For the compound `O=C1S/C(=C\c2ccc(O)c([N+](=O)[O-])c2)C(=O)N1Cc1cccc([N+](=O)[O-])c1`, the Potency result is “inactive”.

For `O=C(Nc1cccc(S(=O)(=O)N2CCCCC2)c1)c1ccc([N+](=O)[O-])o1`, the Potency was 11.7 µM (active).

For the compound `COc1cc(/C=C2\SC(=O)N(c3ccc(Cl)cc3)C2=O)cc([N+](=O)[O-])c1O`, the Potency result is “inactive”.

Regarding `Cc1ccc(CNC(=O)CSc2ccsc2[N+](=O)[O-])cc1`, the Potency result was “inactive”.

Take `Cc1ccccc1C(=O)N1CCN(c2ccc(NC(=O)c3ccc([N+](=O)[O-])o3)cc2)CC1`: the Potency is 3.29 µM (active).

Take `CCOC(=O)c1ccc(NS(C)(=O)=O)cc1`: the Potency entry was “inactive”.

Regarding `COc1ccc(S(=O)(=O)N2CCN(C(=O)c3ccc([N+](=O)[O-])o3)CC2)cc1`, the Potency result is “inactive”.

For the compound `Cc1cc(=S)nc(-c2ccccn2)[nH]1`, the Potency entry was “inactive”.

For `C=CCNC(=O)c1ccccc1NC(=O)COc1ccccc1`, the Potency result was “inactive”.

Consider `O=C(COc1cccnc1[N+](=O)[O-])Nc1cc(Cl)ccc1Cl`, for which the Potency entry is “inactive”.

For the compound `O=C(c1ccco1)N1CCN(Cc2cc(=O)c(OCc3ccc([N+](=O)[O-])cc3)co2)CC1`, the Potency entry was “inactive”.

With `O=[N+]([O-])c1nn(-c2ccc3c(c2)OCCO3)n(O)c1=NCCC1=CCCCC1`, the Potency result is “inactive”.

As for `O=C1NC(=S)S/C1=C\C=C\c1ccc([N+](=O)[O-])o1`, the Potency is 3.29 µM (active).

With `CN(C(=O)CSc1nc2ccccc2c(=O)n1-c1ccc(F)cc1)C1CCS(=O)(=O)C1` (stereo not drawn), the Potency result was “inactive”.

For the compound `O=C(COc1cccnc1[N+](=O)[O-])Nc1cccc(S(=O)(=O)N2CCCCC2)c1`, the Potency result was “inactive”.

Consider `Cc1oc2cc([N+](=O)[O-])c(O)c([N+](=O)[O-])c2c1C(=O)c1ccc(Cl)cc1`, for which the Potency result is “inactive”.

Regarding `COC(=O)c1ccc2cc(OC)cc([N+](=O)[O-])c2n1`, the Potency result is “inactive”.

`CCc1nc2cc([N+](=O)[O-])c([N+](=O)[O-])cc2[nH]1`: the Potency result was “inactive”.

`O=C(N/N=C/c1ccc([N+](=O)[O-])o1)c1cn2ccc3ccccc3c2n1`: the Potency entry was “inactive”.

For the compound `Cc1ccc(-c2[nH][nH]c(=O)c(=O)c2N=Nc2ccccc2)cc1`, the Potency result is “inactive”.

With `Nc1c(Cl)cc(C2=NCCn3c2c2ccc(C(F)(F)F)cc2[n+]3[O-])cc1Cl`, the Potency result was “inactive”.

With `O=C(CSc1ccsc1[N+](=O)[O-])NC1CCCC1`, the Potency result was “inactive”.

Turning to `O=Nc1c2ccc[nH]c-2c2ccc([N+](=O)[O-])cc12`, the Potency entry was “inactive”.

Regarding `CC(C)c1ccc(N=c2c([N+](=O)[O-])nn(-c3ccc4c(c3)OCCO4)n2O)cc1`, the Potency entry is “inactive”.

`Cc1nc2cc(NC(=O)c3ccc([N+](=O)[O-])s3)ccc2s1`: the Potency result is “inactive”.

With `Cc1ccc(NC(=S)NNc2ccc([N+](=O)[O-])cc2S(=O)(=O)Nc2ccccc2C(=O)O)cc1C`, the Potency entry was “inactive”.

`O=[N+]([O-])C(/C=C(\Cl)[N+](=O)[O-])=C(N1CCCCC1)N1CCCCC1`: the Potency entry was “inactive”.

With `COc1cccc([C@@H]2CC=C(C(=O)O)[C@H](c3ccccc3F)N2S(=O)(=O)c2ccc(C)cc2)c1`, the Potency result is “inactive”.

As to `COc1cc2c(cc1OC)CN(C(=O)c1ccc([N+](=O)[O-])o1)CC2`, the Potency result is “inactive”.

For the compound `COc1ccc2c(c1)[n+](=O)c(C(C)=O)c(C)n2[O-]`, the Potency result was “inactive”.

Regarding `O=C1N=C(N2CCCCC2)S/C1=C\c1ccc(Br)cc1`, the Potency result is “inactive”.

`Nc1nc(Cl)nc2c1ncn2[C@H]1C[C@H](O)[C@@H](CO)O1`: the Potency entry is “inactive”.

For `COc1ccc(CC(=O)Nc2ncc([N+](=O)[O-])s2)cc1OC`, the Potency entry is “inactive”.

Take `O=C(CN(C1CCCCC1)S(=O)(=O)c1ccc(F)cc1)NCC1CCCO1` (stereo not drawn): the Potency is 4.65 µM (active).

As for `O=C1/C(=C/c2ccncc2)CCC/C1=C\c1ccncc1`, the Potency is 4.14 µM (active).

Regarding `CCOC(=O)N=Nc1c2ccccc2c2nc3no[nH]c3nc12`, the Potency was 0.736 µM (active).

With `Cc1nc2c(ccc3nc(NC(=O)c4ccc5c(c4)OCCO5)sc32)s1`, the Potency is 1.85 µM (active).

As for `N/C(=N/OC(=O)c1ccc(Cl)cc1)c1ncc([N+](=O)[O-])s1`, the Potency result is “inactive”.

As for `COc1ccc2c3n([n+]([O-])c2c1)CCN=C3c1ccc(C)cc1`, the Potency result is “inactive”.

With `O=C(COc1cccnc1[N+](=O)[O-])Nc1ccc2c(c1)OCO2`, the Potency result is “inactive”.

Turning to `Cc1ncc([N+](=O)[O-])n1CCOC(=O)C12CC3CC(CC(C3)C1)C2`, the Potency entry is “inactive”.

On to `O=c1c(-c2ccc(F)cc2)coc2cc(O)ccc12`, for which the Potency result is “inactive”.

On to `O=C(CN1C(=O)c2ccccc2S1(=O)=O)c1ccc2c(c1)OCCO2`, for which the Potency was 2.07 µM (active).

`Cc1c[nH]c(=O)c([N+](=O)[O-])c1`: the Potency result was “inactive”.

The values are drawn from PubChem BioAssay AID588382 (National Center for Advancing Translational Sciences (NCATS), 2011).
